Calpain2 inh: calpain II (pig) inhibition. purified calpain II, fluorogenic peptide substrate, 30 min. inhibition, % at 16 µM. 220,000 compounds, 0.37% hits. AID 1236;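 active = inhibition above about 50%, limit read from the data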
ROMK primary: modulates human ROMK potassium channel activity. B-score at 10 µM. P48048. 130,000 compounds, 2% hits. Tet-inducible ROMK, thallium flux fluorescence; actives lie on both sides. AID 1918;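 active = signal ratio slope over the read window, or its plate-corrected B-score, at least 3 SD from the plate mean, either direction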;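 also: B-score of the F/F0 ratio slope over 7 to 12 s after thallium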
Target sequence (P48048 whole entry, looked up): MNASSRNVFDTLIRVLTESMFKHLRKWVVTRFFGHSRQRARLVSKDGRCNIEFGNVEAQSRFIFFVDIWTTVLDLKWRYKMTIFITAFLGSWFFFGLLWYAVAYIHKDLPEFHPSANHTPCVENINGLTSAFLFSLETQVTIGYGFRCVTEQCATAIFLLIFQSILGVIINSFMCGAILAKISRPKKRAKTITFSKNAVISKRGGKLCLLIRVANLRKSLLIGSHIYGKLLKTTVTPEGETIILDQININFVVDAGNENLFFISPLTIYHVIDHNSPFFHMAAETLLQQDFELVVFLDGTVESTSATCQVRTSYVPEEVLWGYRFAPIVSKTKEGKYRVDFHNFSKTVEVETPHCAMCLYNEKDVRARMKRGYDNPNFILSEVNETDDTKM
Arbovirus anti: antivirals against arbovirus infection; arbovirus infection cell-based antiviral screen; inhibition, % at 10 µM; 200,000 compounds, 0.37% hits; AID 1251; in the data active = inhibition above about 30%
HSV replic up: HSV replication enhancement; HSV replication augmentation in cells, fold increase; 220,000 compounds, 0.005% hits; maximum fold increase; in the data active = maximum fold increase above about 1.5; inconclusive = no clear call, values can overlap the other calls; tested in PC3 cells
HMGR II inh: blocks class II HMG-CoA reductase of Enterococcus faecalis; purified E. faecalis HMGR, NADPH absorbance 340 nm kinetic; inhibition, % at 10 µM; 190,000 compounds, 0.41% hits;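 active = inhibition above a set limit, the median over all tested compounds plus 3 SD, cut at about 9.5% in these data; inconclusive = no clear call, values can overlap the other calls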;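 also: enzyme runs in reverse so mevalonate oxidation gives rising NADPH absorbance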
ROMK retest: confirmation of human ROMK potassium channel modulators | ROMK thallium flux, fluorescence ratio; active compounds read low | 3,000 compounds, 54% hits | normalized thallium flux (F/F0 slope) at 10 µM | AID 1917 | shares compounds with ROMK primary;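 active = Flux at 10 µM at least 3 SD below or above vehicle control mean in one or both replicates; inconclusive = no clear call, values can overlap the other calls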
Hits are given with their value; . = inactive; ? = inconclusive; / = not tested or not shown. Sampled rows, rich in hits. Any-hit rate of the full collection: about 2.1%.

SMILES	Calpain2 inh	ROMK primary	Arbovirus anti	HSV replic up	HMGR II inh	ROMK retest
CN(C)CCNC(=O)c1scc2c1CCCC2	.	/	/	.	/	.
Cc1nc2cc(F)ccc2n1C1CCN(S(=O)(=O)c2ccccc2)CC1	.	-6.13	.	.	.	?
COCC(=O)N1CCCC(C(=O)c2ccc(-c3ccccc3)c(F)c2)C1 (configuration not stated)	.	.	.	.	.	/
COc1cc(C)nc(-c2csc(C)n2)n1	.	/	/	.	/	/
COc1ccc2[nH]c(CN3CCN(C(C)C)C(CCO)C3)c(C)c2c1 (configuration not stated)	.	-7.8	.	.	.	.
Cc1cc2cc(CNC(=O)NC3CCCCC3)ccc2[nH]1	.	.	.	.	.	/
COc1cc(CC(=O)Nc2ccc3nc(C)sc3c2)cc(OC)c1OC	.	/	.	.	.	/
Clc1cccc2c1Sc1ccccc1CC2N1CCNCC1 (configuration not stated)	.	-3.1	.	.	.	0.051
O=C(Cn1cncn1)c1ccc(F)cc1F	.	/	.	.	.	/
CN(CCCC(=O)Nc1ccncc1)S(=O)(=O)c1ccc(Cl)cc1	.	-3.35	.	.	.	0.0646
COc1ccc(N/N=C(\C#N)C(=N)SCc2ccccc2)cc1	.	/	.	.	.	0.0532
CC(=O)c1ccc(NC(=O)Cn2c3ccccc3c3nc(=O)cc(C)n32)cc1	.	/	/	.	/	.
Fc1ccc(NCc2nnc(SCc3nnc(-c4ccccc4)o3)n2Cc2ccccc2)cc1	.	-4.75	.	.	.	0.05
Cn1nc(-c2ccc(Cl)cc2)cc1NC(=O)CCCC(=O)O	.	/	/	.	/	/
COC(=O)c1ccc(-c2n[nH]c(=O)c3ccccc23)cc1	.	/	.	.	.	/
C=C(C)COc1ccc(-c2[nH]ncc2-c2ccc(OC)c(OC)c2)c(O)c1	.	3.8	.	.	.	.
O=C(CCC1CCCCC1)Nc1cccnc1	.	.	.	.	.	/
CCOC(=O)C(=CNc1ccc(OC)cc1[N+](=O)[O-])C(=O)OCC	.	/	/	.	/	/
Cc1ccc(SCCN)cc1C	.	-3	.	.	.	0.068
CN(C)c1ccc(/C=C/c2cccc[n+]2[O-])cc1	.	-4.41	/	.	/	0.0539
CC(=O)Oc1ccc(N(c2ccccc2)S(=O)(=O)c2ccc(C)cc2)cc1	.	.	.	.	.	/
O=C(Cc1ccccc1)NCc1ccc(-n2cccc2)cc1	.	2.5	.	.	.	.
O=C1c2cccc3c(N4CCCCC4)ccc(c23)C(=O)N1CCO	.	-5.3	.	?	.	0.0348
Cn1c(=O)c2c(nc(N3CCNCC3)n2Cc2ccccc2Cl)n(C)c1=O	.	1.6	.	.	.	.
C=CCN1C(c2ccc(Br)cc2)=CS/C1=C(/C#N)c1nnc(N2CCOCC2)n1-c1ccccc1	.	-3.9	.	.	.	0.057
SMILES	Calpain2 inh	ROMK primary	Arbovirus anti	HSV replic up	HMGR II inh	ROMK retest
O=C(CN1CCN(S(=O)(=O)c2ccc(Br)cc2)CC1)N/N=C/c1cccnc1	.	/	.	.	.	/
N#C/C(=C\c1ccc(Cl)c([N+](=O)[O-])c1)c1ccccn1	.	-6.93	.	.	.	0.0532
COc1cccc(/C=C/C(=O)OCC(=O)Nc2ccc(Cl)c(S(=O)(=O)N(C)C)c2)c1OC	.	.	.	.	.	/
CC(=O)N1CCN(c2ccccc2NC(=O)COc2cc(C)ccc2C(C)C)CC1	.	/	.	.	.	.
Nc1[nH]n(-c2ccccc2)c(=O)c1N=Nc1ccc2c(c1)OCO2	.	/	/	.	/	.
CC(=O)c1ccc(N/N=C(/C(N)=O)C2=NC(C)(C)Cc3ccccc32)cc1	.	-5.4	.	/	.	0.049
CSc1nc2[nH]c3c(c2c2nncn12)CC(C)(C)OC3	.	.	.	.	.	/
CN(C)CC/C=C1\c2cc(F)ccc2CSc2ccccc21	.	-3.2	.	.	.	0.061
O=C(N/N=C/C=C/c1ccc2c(c1)OCO2)C(O)c1ccccc1 (configuration not stated)	.	/	/	.	/	/
COc1cc(C(=O)NCCCNc2nc3cc(C)cc(C)c3cc2C#N)cc(OC)c1OC	.	/	.	.	.	/
Cc1ccccc1-n1c(SCC(=O)N(C)C2CCS(=O)(=O)C2)nnc1-c1ccncc1 (configuration not stated)	.	.	.	.	.	/
CCC(CC)C(=O)Nc1c2cnn(-c3ccccc3)c2nc(=O)n1-c1ccccc1	.	-4.97	.	/	.	0.0515
COc1ccc(C(=O)C2CCCN(Cc3c[nH]c4ccccc34)C2)c(OC)c1 (configuration not stated)	.	.	.	.	.	/
COc1cc(/C=C2/CC/C(=C/c3ccc(O)c(OC)c3)C2=O)ccc1O	.	/	/	/	/	0.051
O=C(CCc1ccc(Oc2cc([N+](=O)[O-])cc([N+](=O)[O-])c2)cc1)N1CCCCCC1	.	-2.93	.	.	.	0.0642
COc1ccc(-n2cnnc2SCC(=O)Nc2cccnc2Cl)cc1	.	.	.	.	.	/
Cc1cc(/C=N/n2cnnc2)c(C)n1-c1ccc(Cl)cc1Cl	.	3.2	.	.	.	?
CCOc1ccc(S(=O)(=O)N2CCN(c3ccccc3)CC2)c2cccnc12	.	.	.	.	.	/
CSc1nc2[nH]c3c(c2c2nnnn12)CCCC3	.	/	.	/	.	.
CC1(C)CC(=O)C2=C(C1)OC(N)=C(C#N)C2CCc1ccccc1 (configuration not stated)	.	-5.1	.	.	.	.
O=C(NNC(=S)Nc1ccc(Br)cc1Cl)c1ccncc1	.	6	.	.	.	0.11
COc1ccc(-c2csc(CCN3N=C(C)CC3=O)n2)cc1	.	.	.	.	.	/
CCCS(=O)(=O)c1c(S(=O)(=O)CCC)c2cnccn2c1C(=O)c1ccc(CC)cc1	.	-4.1	.	.	.	0.066
CCCCN(CCCC)C(=S)N/N=C/c1c(C)[nH]n(-c2ccccc2)c1=O	.	/	.	.	.	/
COc1ccc(C(=O)c2ccc(Cl)c([N+](=O)[O-])c2)cc1	.	.	.	.	.	/
SMILES	Calpain2 inh	ROMK primary	Arbovirus anti	HSV replic up	HMGR II inh	ROMK retest
O=C1c2cccc3cccc(c23)C(=O)N1OS(=O)(=O)c1ccc(Br)cc1	.	/	.	.	.	/
O=C1C(Br)=Cc2cccc3cccc1c23	.	/	/	.	/	0.0485
O=C1S/C(=C\c2ccc(O)c([N+](=O)[O-])c2)C(=O)N1Cc1cccc([N+](=O)[O-])c1	.	/	.	.	.	/
O=C(Cn1nc(CNc2ccc(Cl)cc2)[n+]2c1CCCCC2)c1ccc(Br)cc1	.	-3.7	.	.	.	0.053
NC(=O)CN1C(=O)C(O)(CC(=O)/C=C\c2ccc3c(c2)OCO3)c2ccccc21 (configuration not stated)	.	.	.	.	.	/
Cc1cc(C)n(-c2cccc(CN(C)Cc3nc(-c4cnccn4)no3)c2)n1	.	.	.	.	.	/
COc1ccccc1CNC(=O)C/C(C)=N/NC(=O)Cc1ccc(OC)c(OC)c1	.	.	.	.	.	/
CC(=O)N1CCN(C(=O)CC2OC(=O)c3ccccc32)CC1 (configuration not stated)	.	/	.	.	.	/

Screening data deposited in PubChem BioAssay by several laboratories.
